Data from PubChem BioAssay (EPA / NIEHS).
Records with an inconclusive call do not appear. Activity calls are given as the source filed them. How the source made its calls, unless noted: active means hit-call score of the fitted dose curve at least 0.9, where 1 is the maximum; inactive means score below 0.9.

Columns and labels:
[1] = ACEA_ER_80hr: ACEA Biosciences xCELLigence Real-Time Cell Analysis on Estrogen Receptor Agonism for Proliferation (AID 2282667; active means hit-call score of the fitted dose curve at least 0.9, where 1 is the maximum); conditions: T47D proliferation, impedance (xCELLigence), 80 h
Method in brief: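 Real-time electrical impedance tracked growth of the human breast line T47D, with the 80 h post-dosing value used. Dosing spanned eight 1:4 steps down from a 100 uM final top concentration, run in duplicate.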

[2] = APR_HepG2_CellCycleArrest_24hr: Apredica 24-hour HepG2 Assay for Cell Cycle Arrest (AID 2282905); conditions: imaging, actives raise or lower the signal;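 further: cell cycle arrest scored as ratio of 2N to 4N nuclear DNA content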
Method in brief: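 Cell cycle arrest is scored from nuclear DNA content measured by high-content imaging of Hoechst 33342-stained HepG2 cells following 24-hour treatment at ten concentrations up to 200 uM, with DMSO as baseline.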

[3] = APR_HepG2_NuclearSize_24hr: Apredica 24-hour HepG2 Assay for Nuclear Size (AID 2282907); conditions: high-content imaging, actives raise or lower the signal
Method in brief: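 Compounds in DMSO (final 0.5%) were added to human HepG2 hepatoma cells at ten concentrations up to 200 uM for 24 hr. Fixed nuclei were stained with Hoechst 33342, and nuclear diameter was quantified from automated images.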

[4] = APR_HepG2_CellLoss_24hr: Apredica 24-hour HepG2 Assay for Cell Loss (AID 2282908); conditions: high-content imaging;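 on AC50: fit in both directions so a hit may be cell loss or gain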
Method in brief: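 Cell number is quantified by fluorescence imaging of Hoechst 33342-stained nuclei following dosing at 0.39–200 uM in 0.5% DMSO. Curves are fitted in both directions from the DMSO baseline.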

[5] = APR_HepG2_MicrotubuleCSK_24hr: Apredica 24-hour HepG2 Assay for Microtubule CSK Stabilty (AID 2282909); conditions: HepG2 microtubule cytoskeleton imaging, actives raise or lower the signal
Method in brief: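 Steps: dose HepG2 for 24 h (0.39–200 uM, 0.5% DMSO); fix 30 min in 3.7% formaldehyde at room temperature; permeabilize; stain alpha-tubulin 60 min; image microtubule cytoskeleton at 20x. Signal change fitted in both directions relative to DMSO.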

[6] = APR_HepG2_MitoticArrest_24hr: Apredica 24-hour HepG2 Assay for Mitotic Arrest (AID 2282910); conditions: high-content imaging, actives raise or lower the signal
Method in brief: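 HepG2 human liver cells were exposed to compounds at 0.39–200 uM (10 concentrations, duplicate) in 0.5% v/v DMSO for 24 hr, then fixed and immunostained for phospho-histone H3 with Hoechst 33342. Mitotic arrest came from HCS fluorescent imaging, fitted bidirectionally against DMSO.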

[7] = APR_HepG2_MitoMembPot_24hr: Apredica 24-hour HepG2 Assay for Mitochondrial Membrane Potential (AID 2282911); conditions: imaging, actives raise or lower the signal
Method in brief: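 Cells are dosed for 24 hr across 0.39 to 200 uM with solvent held at 0.5% DMSO. They are then stained with 250 nM MitoTracker Red CMXRos for 30 min, fixed in 3.7% formaldehyde and imaged.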

[8] = APR_HepG2_MitoMass_24hr: Apredica 24-hour HepG2 Assay for Mitochondrial Mass (AID 2282912); conditions: high-content imaging, actives raise or lower the signal
Method in brief: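 The liver line HepG2 was dosed in duplicate across a 0.39–200 uM series, with final DMSO held at 0.5% v/v, and harvested at 24 hr. High-content imaging measured mitochondrial dye staining.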

[9] = APR_HepG2_p53Act_24hr: Apredica 24-hour HepG2 Assay for p53 Activation (AID 2282913); conditions: high-content imaging, actives raise or lower the signal;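 further: p53 protein immunofluorescence averaged per cell in HepG2 with Hoechst nuclei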
Method in brief: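 Human HepG2 liver cells; 24 hr cpd treatment, 0.39–200 uM, 0.5% DMSO final. Fixed in 3.7% formaldehyde, permeabilized with 0.5% Triton X-100, stained with anti-p53/Cy5 plus Hoechst 33342. Six images per well at 20x; gain or loss vs DMSO.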

[10] = APR_HepG2_CellLoss_72hr: Apredica 72-hour HepG2 Assay for Cell Loss (AID 2282915); conditions: high-content imaging
Method in brief: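 HepG2 cells were exposed for 72 hr to compounds at 0.39–200 uM (ten concentrations, duplicate) in 0.5% v/v final DMSO. Nuclei were stained with Hoechst 33342 after 3.7% formaldehyde fixation, imaged at 20x, and counted; fits bidirectional versus DMSO.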

[11] = APR_HepG2_P-H2AX_72hr: Apredica 72-hour HepG2 Assay for H2AX Phosphorylation (AID 2282916); conditions: imaging, actives raise or lower the signal;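 further: phospho-histone H2A.x immunostain intensity per cell marking DNA damage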
Method in brief: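 Following 72 hr treatment with 0.39–200 uM compound, HepG2 cells were formaldehyde-fixed, permeabilized and stained for phospho-H2A.x; signal was measured by high-content imaging and fitted bidirectionally against DMSO controls.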

[12] = APR_HepG2_MitoMembPot_72hr: Apredica 72-hour HepG2 Assay for Mitochondrial Membrane Potential (AID 2282917); conditions: imaging, actives raise or lower the signal
Method in brief: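 HepG2 cells exposed 72 h to compounds at 0.39–200 uM (0.5% v/v DMSO, duplicates); MitoTracker Red CMXRos 250 nM loaded 30 min before 3.7% formaldehyde fixation, imaged by HCS fluorescence. Bidirectional fit versus DMSO.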

[13] = APR_HepG2_MitoticArrest_72hr: Apredica 72-hour HepG2 Assay for Mitotic Arrest (AID 2282918); conditions: high-content imaging, actives raise or lower the signal
Method in brief: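 Read-out is phospho-histone H3 immunofluorescence with Hoechst nuclear segmentation, imaged at 20x. Human HepG2 liver cells received ten concentrations (0.39–200 uM, final DMSO 0.5% v/v) for 72 hr before fixation. Gain or loss of signal was fitted relative to DMSO.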

[14] = APR_HepG2_P-H2AX_24hr: Apredica 24-hour HepG2 Assay for H2AX Phosphorylation (AID 2282920); conditions: high-content imaging, actives raise or lower the signal
Method in brief: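 HepG2, 24 hr, cpd 0.39–200 uM (10 conc, duplicate), DMSO 0.5% v/v final. Fix 3.7% formaldehyde, Triton X-100 permeabilize, anti-phospho-H2A.x 1:200 + Hoechst 2 ug/mL. Imaged, bidirectional fit vs DMSO.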

[15] = APR_HepG2_StressKinase_72hr: Apredica 72-hour HepG2 Assay for Stress Kinase (AID 2282921); conditions: HepG2 stress kinase (phospho-c-Jun) imaging, actives raise or lower the signal
Method in brief: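 Fluorescence intensity of Cy3-tagged anti-phospho-c-Jun antibody, quantified per cell from Hoechst-defined nuclei across six images per well, served as the read-out following 72 h exposure (0.39–200 uM, 0.5% v/v DMSO).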

[16] = APR_HepG2_StressKinase_24hr: Apredica 24-hour HepG2 Assay for Stress Kinase (AID 2282922); conditions: HepG2 stress kinase (phospho-c-Jun) imaging, actives raise or lower the signal
Method in brief: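 HepG2 cells exposed 24 hr to compound at 0.39–200 uM (10 concentrations, duplicate), 0.5% v/v DMSO final. Fixed in 3.7% formaldehyde, permeabilized with Triton X-100, immunolabeled for phospho-c-Jun with Hoechst 33342; HCS fluorescence imaging, bidirectional fit versus DMSO.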

[17] = APR_HepG2_p53Act_72hr: Apredica 72-hour HepG2 Assay for p53 Activation (AID 2282923); conditions: high-content imaging, actives raise or lower the signal;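 further: average cellular p53 protein immunofluorescence intensity in HepG2 cells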
Method in brief: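 HepG2 monolayers receive test compounds in duplicate at ten concentrations (0.39 through 200 uM) for 72 hr. They are then formaldehyde-fixed, antibody-labelled for p53, Hoechst-stained and imaged, with activity fitted bidirectionally versus DMSO.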

[18] = APR_HepG2_MitoMass_72hr: Apredica 72-hour HepG2 Assay for Mitochondrial Mass (AID 2282924); conditions: high-content imaging, actives raise or lower the signal;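 further: MitoTracker Red CMXRos stain intensity per cell imaged as mitochondrial mass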
Method in brief: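 HepG2 cells were exposed for 72 hr to compounds at 0.39–200 uM (ten concentrations, duplicate, 0.5% v/v DMSO final). Live cells were stained with 250 nM MitoTracker Red CMXRos for 30 min, then fixed in 3.7% formaldehyde and imaged by HCS fluorescence.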

[19] = APR_HepG2_CellCycleArrest_72hr: Apredica 72-hour HepG2 Assay for Cell Cycle Arrest (AID 2282914); conditions: high-content imaging, actives raise or lower the signal
Method in brief: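 Read-out is Hoechst-stained nuclear DNA content measured by automated fluorescence imaging (20x, six images per well), fitted in both directions relative to DMSO. Human HepG2 liver cells received 0.39–200 uM compound for 72 hr at 0.5% v/v DMSO.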

[20] = APR_HepG2_MicrotubuleCSK_72hr: Apredica 72-hour HepG2 Assay for Microtubule CSK Stabilty (AID 2282919); conditions: HepG2 microtubule cytoskeleton, high-content imaging, actives raise or lower the signal
Method in brief: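 HepG2 human liver cells were dosed for 72 h at ten concentrations from 0.39 to 200 uM in duplicate (0.5% v/v DMSO final). Fixed, permeabilized cells were immunostained for alpha-tubulin (Cy5) with a Hoechst counterstain and imaged at 20x.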

Measured: AC50

CCCCc1ccc2c(n1)[C@@H](c1ccc(OC)cc1C[C@H](C)C(=O)O)[C@H](C(=O)O)[C@H]2c1ccc2c(c1)OCO2
inactive: [1] | [2] | [3] | [4] | [5] | [6] | [7] | [8] | [9] | [10] | [11] | [12] | [13] | [14] | [15] | [16] | [17] | [18]

CN1CCN(Cc2cc(-c3ccc4[nH]c(=O)oc4c3)co2)[C@@H](c2ccc(F)cc2)C1
inactive: [1] | [2] | [3] | [7] | [8] | [16]
active: [4] 89.7 µM | [5] 148 µM | [6] 42.1 µM | [9] 65.2 µM | [10] 51.9 µM | [11] 41.5 µM | [12] 66.8 µM | [13] 27 µM | [14] 62 µM | [15] 41.2 µM | [17] 54.8 µM | [18] 64.6 µM

CCOc1ccc2c(c1)C(C)=CC(C)(C)N2
active: [10] 103 µM | [11] 92.7 µM | [13] 78.2 µM | [14] 72.7 µM | [17] 76.1 µM
inactive: [2] | [3] | [4] | [5] | [6] | [7] | [8] | [9] | [19] | [12] | [20] | [15] | [16] | [18]

CCCCCCCCCCC
inactive: [1] | [2] | [3] | [4] | [5] | [6] | [7] | [8] | [9] | [10] | [11] | [12] | [13] | [20] | [14] | [15] | [16] | [18]

CNC(=O)[C@H]1O[C@@H](n2cnc3c(NCc4cc(Cl)ccc4OCc4cc(C)no4)ncnc32)[C@H](O)[C@@H]1N
inactive: [2] | [3] | [4] | [5] | [6] | [8] | [9] | [19] | [10] | [11] | [12] | [13] | [14] | [15] | [16] | [17] | [18]
active: [7] 0.0385 µM

CCOC(=O)C(C)(C)Oc1ccc(Cl)cc1
active: [4] 115 µM | [7] 121 µM
inactive: [2] | [3] | [5] | [6] | [8] | [9] | [19] | [10] | [11] | [12] | [13] | [14] | [15] | [16] | [17] | [18]

CCCCCCC(=O)OCC
inactive: [2] | [3] | [4] | [5] | [6] | [7] | [8] | [9] | [19] | [10] | [11] | [12] | [13] | [20] | [14] | [15] | [16] | [18]

Cc1ccc(C(C)C)c(O)c1
inactive: [2] | [3] | [4] | [5] | [6] | [7] | [8] | [9] | [19] | [10] | [11] | [12] | [13] | [20] | [14] | [15] | [16] | [18]
